Compounds without any hit were thinned out: in the full panel of roughly 83,000, 20% have a hit.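 For each line, cells grew in 96-well plates with the test compound present at a single concentration for 48 hours.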 A number with no mark means an inactive call. Calls of active or inactive are those of the source.
tested on: MDA-MB-435 melanoma; assay: NCI-60 one-dose screen, 48 h (100 = growth as untreated, 0 = no growth, -100 = all killed); conditions: 10 µM unless noted
Procedure: Growth inhibition of the MDA-MB-435 human Melanoma tumor cell line is measured as a screen for anti-cancer activity. Cells are grown in 96 well plates and exposed to the test compound for 48 hours. Compounds are tested at a single concentration, which is 10^-5 M for most compounds. The reported endpoint is percent growth (GI% or GIPRCNT), where numbers from 0 - 100% represent growth inhibition, and numbers from -100% - 0 represent cell death. For example, a value of 40 represents 60% growth inhibition. A value of 0 means no net growth occurred over the course of the experiment. A value of -40 indicates 40% of cells at the beginning of the experiment died by the end of the experiment. A value of -100 means all cells are dead at the end of the experiment.
NCI-60 Human Tumor Cell Lines Screen was performed using the standard one-dose NCI protocol, which is described in more detail at https://dtp.cancer.gov/discovery_development/nci-60/default.htm.
Compounds with GIPRCNT values below 10 were considered active. Activity score was based on GIPRCNT using the following formula: […]
Score is 0 for GIPRCNT values of 100 or above, 50 for GIPRCNT values of 0, and 100 for GIPRCNT values of -100.

Row | SMILES | growth
1 | C[C@@H]1CC[C@@]2(OC1)O[C@H]1C[C@H]3[C@@H]4CC=C5C[C@@H](O[C@@H]6O[C@H](CO)[C@@H](O[C@@H]7O[C@@H](CO)[C@H](O)[C@H]7O)[C@H](O)[C@H]6O[C@@H]6O[C@@H](C)[C@H](O)[C@@H](O)[C@H]6O)CC[C@]5(C)[C@H]4CC[C@]3(C)[C@H]1[C@@H]2C | -92.8% (active)
2 | CCOC(=O)C1=C(C)N=C2SC=C(c3ccccc3)N2[C@H]1c1cn[nH]c1-c1ccc(Cl)cc1 | 49.4%
3 | O=C(CCC(=O)c1nc2ncccc2[nH]1)NN1C(=O)CSC1c1ccc(Cl)cc1 (stereo not given) | 99.7%
4 | CN(C)Cc1ccc(C(=O)Nc2ccc3ncnc(Nc4ccc(Oc5cccc(F)c5)c(Cl)c4)c3c2)cc1 | -89.4% (active)
5 | N#Cc1nc2c(S(=O)(=O)c3ccccc3)c(N)n(Cc3cccnc3)c2nc1C#N | 94.9%
6 | CC(C)c1ccc(NC(=O)Nc2ccc(NC(=O)c3ccccc3N)cc2)cc1 | 46.5%
7 | N#CCC1=NC(c2cccs2)=Nc2ccccc2S1 | 105%
8 | C=NNc1ccccc1 | 105%
9 | O=C1/C(=C/c2ccc(Br)cc2)COc2ccc(O)c(O)c21 | -24.4% (active)
10 | C#CC#CC#CC#CC#CC#CC#CC#CCC1OCC(COC(=O)O[C@@H](C(=O)O[C@H]2C[C@@]3(O)[C@@H](OC(=O)c4ccccc4)[C@@H]4[C@]5(OC(C)=O)CO[C@@H]5C[C@H](O)[C@@]4(C)C(=O)[C@H](OC(C)=O)C(=C2C)C3(C)C)[C@@H](NC(=O)c2ccccc2)c2ccccc2)O1 (stereo not given in full) | -73.5% (active)
11 | CCOc1ccc(/C=N\N=C\c2ccc(OCC)cc2)cc1 | 109%
12 | C#CC#CC#CC#CC#CC#CC#CC#CC[C@H]1OC[C@@H](COC(=O)O[C@@H](C(=O)O[C@H]2C[C@@]3(O)[C@@H](OC(=O)c4ccccc4)[C@@H]4[C@]5(OC(C)=O)CO[C@@H]5C[C@H](O)[C@@]4(C)C(=O)[C@H](OC(C)=O)C(=C2C)C3(C)C)[C@@H](NC(=O)c2ccccc2)c2ccccc2)O1 | -47.8% (active)
13 | C=CCn1c(SCC(=O)Nc2ccc(C(=O)/C=C/c3ccc(OC)cc3)cc2)nnc1-c1ccccc1 | 49%
14 | CC1=NN(c2ccc(Cl)cc2)CC1(C)N=O (stereo not given) | 48.5%
15 | O=C(/C=C/c1ccc(Br)cc1)c1ccc(-n2cc(CN3CCN(c4cc5c(cc4F)c(=O)c(C(=O)O)cn5C4CC4)CC3)nn2)cc1 | 86.6%
16 | COc1ccc(-c2cc(-c3cc(OC)c(OC)c(OC)c3)c(C#N)c(=O)n2CCCCCC(=O)NO)cc1 | 98.2%
17 | Cc1ccc(-c2nc(C(Cl)Cl)nc3cc(C)nn23)cc1 | 12%
18 | Fc1ccc(CNc2c3ccccc3nc3ccccc23)cc1 | 34.8%
19 | Cn1cc(-c2csc(-c3cn(C)c4ccc(Br)cc34)n2)c2cnccc21 | -87.6% (active)
20 | CC(=O)Nc1c(Cl)cc(Cl)c2c1Cc1cc([N+](=O)[O-])ccc1-2 | 85.9%

Row | SMILES | growth
21 | NC(CSC(c1ccccc1)(c1ccccc1)c1ccc2c(c1)OCO2)C(=O)O (stereo not given) | -58% (active)
22 | O=c1nc(Nc2nc3ccccc3s2)[nH]c(=O)c2ccccc12 | 99.9%
23 | Cc1cc(F)ccc1S(=O)(=O)Nc1cc(-c2c(O)ccc3ccccc23)c(O)c2ccccc12 | 28%
24 | COc1ccc2nc3ccccc3c(NCc3ccc(F)cc3)c2c1 | 23.9%
25 | CC(C)CN1CC(C(=O)Nc2ccc3c(c2)-c2ccccc2C3)CC1=O (stereo not given) | 90.2% [50 µM]
26 | CCCn1c(=S)sc2c1nc(C)n1c(Nc3ccccc3)nnc21 | 63.7%
27 | COc1ccc(C(O)c2cc3c(N)c(C(=O)Nc4cccc(Cl)c4)sc3nc2C)cc1 (stereo not given) | 0.877% (active)
28 | CCOC(=O)C1=C(c2ccccc2)N=c2s/c(=C/c3ccc(Br)cc3)c(=O)n2C1c1ccc(O)cc1 (stereo not given) | 96%
29 | COc1cccc(C(=O)OCC(O)C(=O)NC23CC4CC(CC(C4)C2)C3)c1 (stereo not given) | 97.6%
30 | COC(=O)/C=C1/SC(=Nc2cccc(Cl)c2)N(CCc2c[nH]c3ccc(O)cc23)C1=O | 15.9%
31 | O=C1/C=C/[C@@H](O)[C@@H]2C[C@@H](O)C[C@H]2/C=C/CCC[C@H](CCOCc2ccccc2)O1 | 7.86% (active)
32 | Nc1c(C(=O)Nc2ccccn2)sc2nc3c(cc12)C(O)CCC3 (stereo not given) | -44.6% (active)
33 | C[C@@H]1O[C@@H](O[C@@H]2C[C@H](c3ccc4c(c3O)C(=O)C3=C(C4=O)[C@@]4(O)C(=O)C[C@](C)(O)C[C@@]4(O)C=C3)O[C@H](C)[C@H]2O)C[C@H](O)[C@@H]1O | 103%
34 | O=C1C(Cl)=C(NCCN2CCOCC2)C(=O)c2ncccc21 | 102%
35 | CCOC(=O)c1c(NC(=O)c2ccc(OC)cc2)sc2c(CN(C)C)c(O)ccc12 | 68.8%
36 | COc1ccc(C(c2cc(OC)c(OC)c(OC)c2)N2CCCC2)cc1 (stereo not given) | -21.8% (active)
37 | COc1ccc2[nH]cc(-c3nc(-c4cn(C)c5ccncc45)cs3)c2c1 | 64.7%
38 | Cn1cc(-c2nonc2-c2c[nH]c3ccccc23)c2ccccc21 | -45.3% (active)
39 | COc1ccc2c(O)c(/C=C3\N=Nc4ccccc43)oc2c1C[C@H]1CCNC[C@H]1F | 35.4%
40 | COc1cc2oc(-c3cccc(NC(=O)c4ccc5c(c4)OCO5)c3)cc(=O)c2c(OC)c1OC | 53.3%
